Data reported in PubChem BioAssay (EPA / NIEHS).
Activity calls are given as the source filed them. The calls were made as follows: active = hit-call score of the fitted dose curve at least 0.9, where 1 is the maximum; inactive = score below 0.9.

Assays:
[1] = read-out: Interleukin-1 alpha (IL1a), IL1A (gene 3552); test: BSK_KF3CT_IL1a: BioMAP Diversity Plus: KF3CT Assay for Interleukin-1 alpha (IL1a) Biomarker Activity (AID 2283070); settings: primary human keratinocytes with fibroblasts; actives raise or lower the signal
Summary of the method: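 Human keratinocyte plus foreskin fibroblast primary co-culture, sampled 24 h after chemical dosing. IL-1a measured by ELISA; responses fitted bidirectionally against DMSO baseline (negative control), so gain or loss of signal both count.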

[2] = read-out: TIMP metallopeptidase inhibitor 2 (TIMP2), TIMP2 (gene 7077); test: BSK_KF3CT_TIMP2: BioMAP Diversity Plus: KF3CT Assay for TIMP metallopeptidase inhibitor 2 (TIMP2) Biomarker Activity (AID 2283071); settings: primary human keratinocytes with fibroblasts; actives raise or lower the signal
Summary of the method: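 Human primary keratinocyte/foreskin fibroblast co-culture dosed with chemical and sampled at 24 h. TIMP-2 levels quantified by ELISA; bidirectional fitting against DMSO negative control as baseline.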

[3] = read-out: C-C motif chemokine 2 (Homo sapiens) (UniProt P13500); test: BSK_KF3CT_MCP1: BioMAP Diversity Plus: KF3CT Assay for Monocyte Chemoattractant Protein 1 (MCP1/CCL2) Biomarker Activity (AID 2283073); settings: primary human keratinocytes with fibroblasts; actives raise or lower the signal
Summary of the method: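 Human keratinocyte plus foreskin fibroblast primary co-culture exposed to chemical for 24 h. MCP-1 levels measured by ELISA. Bidirectional curve fitting relative to DMSO negative control as baseline.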

[4] = read-out: Matrix Metallopeptidase 9 (MMP9), MMP9 (gene 4318); test: BSK_KF3CT_MMP9: BioMAP Diversity Plus: KF3CT Assay for Matrix Metallopeptidase 9 (MMP9) Biomarker Activity (AID 2283074); settings: primary human keratinocytes with fibroblasts; actives raise or lower the signal
Summary of the method: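 Keratinocyte plus foreskin fibroblast human primary skin co-culture was dosed with chemical and MMP-9 was quantified by ELISA 24 h later. Bidirectional curve fitting used DMSO as negative control and activity baseline.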

CD40, CD40 (gene 958) [5] = test: BSK_LPS_CD40: BioMAP Diversity Plus: LPS Assay for CD40 Biomarker Activity (AID 2283076); settings: primary human HUVEC with PBMC; actives raise or lower the signal
Summary of the method: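 Primary human umbilical vein endothelial cells co-cultured with peripheral blood mononuclear cells, LPS-stimulated, were dosed with chemical and read 24 h later. CD40 levels were measured by ELISA and fitted bidirectionally against DMSO as negative control and baseline.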

[6] = read-out: E-selectin (Homo sapiens) (UniProt P16581); test: BSK_LPS_Eselectin: BioMAP Diversity Plus: LPS Assay for Eselectin Biomarker Activity (AID 2283077); settings: primary human HUVEC with PBMC; actives raise or lower the signal
Summary of the method: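 Human umbilical vein endothelial cells co-cultured with peripheral blood mononuclear cells under LPS stimulation; E-selectin measured by ELISA 24 h after chemical dosing. Activity fitted bidirectionally against DMSO as negative control and baseline.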

[7] = read-out: Interleukin-8 (IL8), CXCL8 (gene 3576); test: BSK_LPS_IL8: BioMAP Diversity Plus: LPS Assay for Interleukin-8 (IL8) Biomarker Activity (AID 2283078); settings: primary human HUVEC with PBMC; actives raise or lower the signal
Summary of the method: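 Human umbilical vein endothelial cells co-cultured with PBMC were stimulated with LPS; IL-8 levels were measured by ELISA 24 h after chemical dosing. Activity was fitted bidirectionally against DMSO as negative control and baseline.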

[8] = BSK_LPS_SRB: Viability Assessment in the BioMAP Diversity Plus: LPS Assay (AID 2283079); settings: primary human HUVEC with PBMC;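 also: total protein by sulforhodamine B absorbance as a cytotoxicity measure; measured one day after compound addition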
Summary of the method: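 Human umbilical vein endothelial cells co-cultured with PBMC (LPS system) were dosed for 24 h. Total protein was stained with 0.1% sulforhodamine B after 10% TCA fixation, read at 560 nm, and fitted bidirectionally against DMSO baseline.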

[9] = read-out: Interleukin-1 alpha (IL1a), IL1A (gene 3552); test: BSK_LPS_IL1a: BioMAP Diversity Plus: LPS Assay for Interleukin-1 alpha (IL1a) Biomarker Activity (AID 2283080); settings: primary human HUVEC with PBMC; actives raise or lower the signal
Summary of the method: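 Human umbilical vein endothelial cells co-cultured with peripheral blood mononuclear cells were LPS-stimulated and exposed to test chemicals for 24 h. IL-1 alpha was quantified by ELISA, with bidirectional curve fitting against DMSO as the negative control and baseline.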

[10] = read-out: Monocyte Chemoattractant Protein-1 (MCP1), CCL2 (gene 6347); test: BSK_LPS_MCP1: BioMAP Diversity Plus: LPS Assay for Monocyte Chemoattractant Protein-1 (MCP1) Biomarker Activity (AID 2283081); settings: primary human HUVEC with PBMC; actives raise or lower the signal
Summary of the method: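 HUVEC plus PBMC co-culture (human primary cells, LPS system) exposed to test chemical for 24 h; MCP-1 measured by ELISA. Bidirectional curve fitting against DMSO baseline; parallel SRB total-protein staining flags overt cytotoxicity.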

[11] = BSK_LPS_PGE2: BioMAP Diversity Plus: LPS Assay for Prostaglandin E2 (PGE2) Biomarker Activity (AID 2283082); settings: primary human HUVEC with PBMC; actives raise or lower the signal
Summary of the method: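 HUVEC plus PBMC co-culture stimulated with LPS; secreted PGE2 quantified by ELISA 24 h after chemical dosing. Activity fitted bidirectionally against DMSO as negative control and baseline; parallel SRB total-protein staining served as cytotoxicity check.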

[12] = read-out: Macrophage colony-stimulating factor (MCSF), CSF1 (gene 1435); test: BSK_LPS_MCSF: BioMAP Diversity Plus: LPS Assay for Macrophage colony-stimulating factor (MCSF) Biomarker Activity (AID 2283083); settings: primary human HUVEC with PBMC; actives raise or lower the signal
Summary of the method: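 Human umbilical vein endothelial cells co-cultured with peripheral blood mononuclear cells were exposed to compound for 24 h. M-CSF levels were measured by ELISA, and bidirectional curve fitting used DMSO as the negative control and baseline.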

[13] = read-out: Tissue Factor, F3 (gene 2152); test: BSK_LPS_TissueFactor: BioMAP Diversity Plus: LPS Assay for Tissue Factor Biomarker Activity (AID 2283084); settings: primary human HUVEC with PBMC; actives raise or lower the signal
Summary of the method: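 Human umbilical vein endothelial cells co-cultured with peripheral blood mononuclear cells were dosed and stimulated with LPS. Cell-surface CD142 was quantified by ELISA at 24 h. Activity was fitted bidirectionally against DMSO baseline.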

[14] = read-out: Tumor necrosis factor (Homo sapiens) (UniProt P01375); test: BSK_LPS_TNFa: BioMAP Diversity Plus: LPS Assay for Tumour Necrosis Factor alpha (TNFa) Biomarker Activity (AID 2283085); settings: primary human HUVEC with PBMC; actives raise or lower the signal
Summary of the method: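 Human umbilical vein endothelial cells co-cultured with PBMC were exposed to test chemical and TNFa measured by ELISA 24 h after dosing. Bidirectional curve fitting was done relative to DMSO as negative control and baseline.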

[15] = read-out: Vascular cell adhesion molecule 1 (VCAM1), VCAM1 (gene 7412); test: BSK_LPS_VCAM1: BioMAP Diversity Plus: LPS Assay for Vascular cell adhesion molecule 1 (VCAM1) Biomarker Activity (AID 2283086); settings: primary human HUVEC with PBMC; actives raise or lower the signal
Summary of the method: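 Human umbilical vein endothelial cells co-cultured with peripheral blood mononuclear cells under LPS stimulation were exposed to test chemical for 24 h. VCAM-1 levels were then measured by ELISA, with bidirectional curve fitting relative to DMSO as negative control and baseline.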

CD38, CD38 (gene 952) = test: BSK_SAg_CD38: BioMAP Diversity Plus: SAg Assay for CD38 Biomarker Activity (AID 2283087); settings: primary human HUVEC with PBMC; actives raise or lower the signal
Summary of the method: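 Fluorescence ELISA of cell-surface CD38 served as the read-out, with either increase or decrease fitted against DMSO controls. Cells were a human umbilical vein endothelium plus PBMC co-culture under SEB/TSST-1 stimulation, measured 24 h after dosing.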

CD40, CD40 (gene 958) [16] = test: BSK_SAg_CD40: BioMAP Diversity Plus: SAg Assay for CD40 Biomarker Activity (AID 2283088); settings: primary human HUVEC with PBMC; actives raise or lower the signal
Summary of the method: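 Human umbilical vein endothelial cells co-cultured with PBMC; CD40 levels measured by ELISA with fluorescence read-out 24 h after chemical dosing. Gain or loss of signal fitted bidirectionally against DMSO baseline.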

CD69, CD69 (gene 969) = test: BSK_SAg_CD69: BioMAP Diversity Plus: SAg Assay for CD69 Biomarker Activity (AID 2283089); settings: primary human HUVEC with PBMC; actives raise or lower the signal
Summary of the method: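 Values derive from bidirectional fitting relative to DMSO vehicle. Cells: umbilical vein endothelium plus peripheral blood mononuclear cells, treated 24 h before fluorescent ELISA for CD69.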

Measured: outcome

Tumor necrosis factor (Homo sapiens), sequence (P01375 whole entry, looked up): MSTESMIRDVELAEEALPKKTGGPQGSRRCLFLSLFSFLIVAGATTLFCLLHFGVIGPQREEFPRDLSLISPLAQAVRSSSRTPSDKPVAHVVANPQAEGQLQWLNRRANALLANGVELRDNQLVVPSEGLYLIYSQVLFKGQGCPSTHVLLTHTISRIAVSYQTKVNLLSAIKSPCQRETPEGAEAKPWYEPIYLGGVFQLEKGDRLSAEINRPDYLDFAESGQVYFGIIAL
E-selectin (Homo sapiens), sequence (P16581 whole entry, looked up): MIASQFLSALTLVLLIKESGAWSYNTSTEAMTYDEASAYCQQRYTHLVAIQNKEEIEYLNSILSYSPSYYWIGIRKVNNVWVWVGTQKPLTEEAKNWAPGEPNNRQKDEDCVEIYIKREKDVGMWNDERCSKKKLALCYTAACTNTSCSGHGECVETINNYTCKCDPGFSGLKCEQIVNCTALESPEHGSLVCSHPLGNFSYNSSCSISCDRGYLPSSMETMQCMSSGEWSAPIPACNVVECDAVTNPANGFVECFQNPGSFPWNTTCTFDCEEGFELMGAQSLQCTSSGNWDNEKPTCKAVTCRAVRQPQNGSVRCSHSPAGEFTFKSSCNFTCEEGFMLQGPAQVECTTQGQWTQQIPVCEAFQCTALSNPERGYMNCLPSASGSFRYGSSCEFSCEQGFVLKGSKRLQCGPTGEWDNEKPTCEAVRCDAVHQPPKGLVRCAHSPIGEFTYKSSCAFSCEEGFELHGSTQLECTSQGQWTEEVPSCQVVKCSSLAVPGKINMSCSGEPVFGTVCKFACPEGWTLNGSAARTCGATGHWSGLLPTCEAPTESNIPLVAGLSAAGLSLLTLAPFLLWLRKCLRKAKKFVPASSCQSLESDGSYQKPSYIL

CN(C(=O)C(F)(F)C(F)(F)C(F)(F)F)[Si](C)(C)C
inactive: all assays above

NCC(F)(F)C(F)(F)C(F)(F)C(F)(F)C(F)(F)C(F)(F)C(F)(F)C(F)(F)F
inactive: all assays above
